# Pol beta inh: blocks human DNA polymerase beta activity | P06746 | Pol beta primer extension/strand displacement, fluorescence kinetic | Potency, µM (highest dose often 114 µM), without a hit: at the top dose activity change, negative = inhibition, usual class: inhibitors | 340,000 tested, 1.3% active | AID 485314; note: potency is the fitted concentration of half-maximal effect; % is set by controls: 0 for no effect and ±100 for the full control effect
#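 Pol beta (10 nM) was preincubated with compound for 15 min at room temperature. The reaction was then started with 50 nM substrate and read immediately and after a further 10 min at room temperature.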
# Pol kappa inh: inhibitors of human DNA polymerase kappa; Q9UBT6; purified Pol kappa, fluorescent DNA synthesis assay, 10 min; Potency, µM (doses to about 107 µM), for inactives: at the highest dose activity, negative = inhibition, most hits filed as inhibitors; 400,000 tested, 0.53% active; AID 588579; note: potency is the fitted concentration of half-maximal effect; % is set by controls: 0 for no effect and ±100 for the full control effect
#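 Readout: fluorescence, taken kinetically at 0 and 10 min. Conditions: 10 nM Pol kappa, 15 min RT compound preincubation, 50 nM substrate final. Controls: enzyme-free buffer wells.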
# FEN1 inhibitor: inhibitors of human flap endonuclease 1 | Recombinant FEN1 flap cleavage, fluorescence, 15 min | 390,000 tested, 0.35% active | Potency, µM (highest dose often 114 µM), for the others: top-dose activity change, negative = inhibition, actives largely listed as inhibitors | P39748; note: potency is the fitted concentration of half-maximal effect; % is set by controls: 0 for no effect and ±100 for the full control effect; nearly all actives have a fitted effect of over 65% in size
#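 In this screen, 50 nM flap DNA substrate was added to 10 nM FEN1 pretreated with compound for 15 min at room temperature; cleavage was followed with reads at 0 and 15 min, and Hill fitting gave concentration–response parameters.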
# Pol eta inh: blocks human DNA polymerase eta activity. recombinant Pol eta, fluorescent DNA replication assay. Potency, µM (highest dose often 114 µM), without a hit: top-dose activity change, negative = inhibition, actives largely listed as inhibitors. 390,000 tested, 1.2% active. AID 588591; note: potency is the fitted concentration of half-maximal effect; % is set by controls: 0 for no effect and ±100 for the full control effect
#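 Pol eta at 10 nM preincubated with compounds 15 min at room temperature; reaction started with fluorescent substrate (50 nM final) and read kinetically at 0 and 10 min.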
# PI5P4Ka inh: blocks human PI5P4K alpha kinase activity; P48426; PI5P4Kalpha enzyme, ADP-Glo luminescence, 60 min; stronger effect = lower value; max response, %; 330,000 tested, 1.2% active; active = max response of -50% or lower; inconclusive = between -30% and -50%; inactive = -30% or higher; note: value at the top dose of about 77 µM; % is set by controls: 0 for no effect and ±100 for the full control effect
#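 ADP-Glo luminescence end-point after a 60 min room-temperature kinase reaction. PI5P4Kalpha and substrate in HEPES pH 7.4 buffer with EGTA, 0.1% CHAPS and 5% DMSO; ATP at 5 microM final.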
# Pol iota inh: inhibitors of human DNA polymerase iota; Pol iota fluorescent replication assay, 10 min; Potency, µM (highest dose often 115 µM), for inactives: top-dose activity, negative = inhibition, hits mostly inhibitors; AID 588590; Q9UNA4; 390,000 tested, 1% active; note: potency is the fitted concentration of half-maximal effect
# Target sequence (Q9UNA4 whole entry, looked up): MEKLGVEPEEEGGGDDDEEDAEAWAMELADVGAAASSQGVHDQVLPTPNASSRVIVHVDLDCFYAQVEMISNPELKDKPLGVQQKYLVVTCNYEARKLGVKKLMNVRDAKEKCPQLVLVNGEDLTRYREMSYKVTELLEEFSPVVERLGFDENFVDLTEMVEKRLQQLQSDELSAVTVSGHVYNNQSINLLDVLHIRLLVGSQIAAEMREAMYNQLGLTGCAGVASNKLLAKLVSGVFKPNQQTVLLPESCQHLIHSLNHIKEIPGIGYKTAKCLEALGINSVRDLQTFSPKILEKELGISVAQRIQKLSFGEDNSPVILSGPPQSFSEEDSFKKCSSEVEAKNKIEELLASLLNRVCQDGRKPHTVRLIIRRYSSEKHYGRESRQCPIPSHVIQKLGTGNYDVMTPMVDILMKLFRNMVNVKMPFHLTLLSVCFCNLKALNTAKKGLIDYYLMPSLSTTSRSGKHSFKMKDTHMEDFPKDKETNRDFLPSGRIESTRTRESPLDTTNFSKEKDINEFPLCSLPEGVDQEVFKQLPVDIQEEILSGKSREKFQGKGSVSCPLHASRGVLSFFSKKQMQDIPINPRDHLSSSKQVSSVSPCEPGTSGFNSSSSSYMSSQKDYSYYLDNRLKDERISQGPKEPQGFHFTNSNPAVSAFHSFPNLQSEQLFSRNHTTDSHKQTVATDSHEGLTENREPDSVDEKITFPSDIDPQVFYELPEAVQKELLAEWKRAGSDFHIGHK
#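 Pol iota at 10 nM preincubated 15 min with compounds at room temperature; reaction started with fluorescent substrate, 50 nM final. Fluorescence read kinetically at 0 and 10 min; buffer-only wells as negative control.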
# The depositor's hits bear a star; ? = inconclusive; . = no result given; ! = a repeat was not active; [ ] = another dose, or the depositor's remark. This is a sample that favours compounds with a hit; in the whole collection about 2.8% have one here. Unless noted, calls come from the whole dose curve; as a rule, active = well fitted curve in the direction sought with a large enough effect; inconclusive = small, poorly fitted or top-dose-only effect, or another doubt; inactive = no such curve, though single readings can be large; an effect the other way counts as inactive or inconclusive.
SMILES,Pol beta inh,Pol kappa inh,FEN1 inhibitor,Pol eta inh,PI5P4Ka inh,Pol iota inh
COc1ccccc1C(=O)NNC(=O)c1ccc(NS(=O)(=O)c2cccs2)cc1,2.4%,-3.5%,15.3%,-10.5%,1.3,-12.8%
CC1=NN(c2ccc(S(=O)(=O)O)cc2C)C(=O)C1,-27.5%,-1.1%,-8.8%,?,-12.6,47.1%
Cc1ccc(-c2nc3ncccc3o2)cc1NC(=O)c1ccccc1,9.4%,0.5%,13.7%,56.2µM*,-0.7,-6.1%
O=c1c2cc(N3CCOCC3)ccc2[nH]c(=S)n1Cc1ccco1,?,79.4µM*,?,89.1µM*,.,10µM*
O=C(O)CNS(=O)(=O)c1ccc2c3c(cccc13)C(=O)N2,9.5%,?,?,31.6µM*,-16.2,?
CC(C)c1ccc(NC(=O)Cn2cc(S(=O)(=O)Cc3ccccc3Cl)c3ccccc32)cc1,6.6%,-7.3%,-20.6%,-7.2%,.,-22.9%
C#CCOCCOCCOCCNc1nc(N2CCN(C(=O)CCCCCCCCCCNC(=O)[C@H](CCCCN)n3cc(C[C@@H](C)CC)nn3)CC2)nc(N2CCN(C(=O)CCCCCCCCCCNC(=O)[C@H](CCCCN)n3cc(C[C@@H](C)CC)nn3)CC2)n1,.,-2.6%,22.4µM*,79.4µM*,-51.7*,20.3%
Cc1cc(SCC(=O)Nc2ccc(F)cc2F)nc(=O)[nH]1,15.8µM*,-12.2%[60.1 µM],16.7%,?,.,?
CCOC(=O)Cc1ccc(NC(=O)NCc2ccc3c(c2)CCN3C(=O)CC)cc1,-14.4%,-3.4%[60.1 µM],-3.4%,-3.0%,.,-3.1%
CCN(CC)CCCOc1cc2nc(N3CCCN(C)CC3)nc(NC3CCN(C)CC3)c2cc1OC,.,-14.1%,25.1µM*,.,.,?
COc1cc(OC)cc(C(=O)Nc2ccc(NC(=O)c3ccco3)c(Cl)c2)c1,?,-13.9%,-4.0%,?,0.0,25.1µM*
N#CC1=C(S)N(c2ccccc2)C(c2ccc(-c3cc(Cl)ccc3Cl)o2)NC1=O (centres undefined),31.6µM*,-8.9%,-20.4%,5.8%,-1.9,-26.6%
O=C(COC(=O)C1CCCCC1C(=O)N1CCc2ccccc21)NCc1ccco1 (centres undefined),31.6µM*,?,4.5%,25.1µM*,?,?
Cc1ccc(Cc2cnc(NC(=O)c3ccc4c(c3)CC(c3ccccc3)OC4=O)s2)cc1 (centres undefined),12.0%,10.3%,5.1%,-12.4%,.,2.0%
O=C(O)CCN1C(=O)/C(=C\c2cccc(OCC(=O)Nc3ccc(Cl)cc3)c2)SC1=S,56.2µM*,?,0.0%,0.8%,-6.9,?
Cc1ccc(-c2nnc(Nc3ccc(O)cc3)c3ccccc23)cc1S(=O)(=O)N1CCCCC1,0.0%,-18.0%,-15.3%,-13.5%,.,-2.2%
COc1ccc(NC(=O)Cn2c(=O)n(Cc3ccccc3OC)c(=O)c3cccnc32)cc1Cl,7.3%,5.5%,3.8%,7.3%,.,36.0%
COc1ccc(S(=O)(=O)N2CCCOC2CNC(=O)C(=O)NC2CCCC2)cc1 (centres undefined),?,-4.5%,-1.1%,-6.2%,1.2,13.7%
Cc1[nH]c2c(C)cccc2c1CC(=O)O,26.8%,-10.8%,-7.6%,-16.0%,7.6,72.5%
O=S(=O)(NC1CCCCC1)c1ccc(Cl)nc1,17.0%,-8.5%,2.3%,-0.6%,-9.9,51.4%
Cc1ccc(S(=O)(=O)Nc2ccc3cc([N+](=O)[O-])ccc3c2[N+](=O)[O-])cc1,.,-5.0%,-0.5%,79.4µM*,-26.5,?
O=C(O)[C@@]1(CCCCCCOc2ccc(Cl)cc2)CO1,.,12.6%[60.1 µM],.,.,.,.
COc1ccccc1NS(=O)(=O)c1cccc(C(=O)N/N=C/c2ccc(NC(C)=O)cc2)c1,?,-26.2%,-7.6%,-14.9%,10.2,50.1µM*
O=C(CSc1n[nH]c(-c2cccnc2)n1)Nc1ccccc1C(F)(F)F,7.8%,-2.3%,18.6%,-15.1%,-2.4,7.7%
O=C(NCc1ccco1)/C(=C\c1cccs1)NC(=O)c1cccs1,-9.2%,3.5%,6.9%,-11.9%,-6.5,85.4%
SMILES,Pol beta inh,Pol kappa inh,FEN1 inhibitor,Pol eta inh,PI5P4Ka inh,Pol iota inh
COC(=O)c1ccccc1NC(=O)Cn1c(=O)n(CCCC(=O)NCCc2ccc(OC)c(OC)c2)c(=O)c2ccccc21,3.8%,-9.2%,17.4%,-14.1%,.,14.5%
CCOc1cc(/C=N/Nc2nn3cnnc3c3ccccc23)ccc1O,?,-39.0%,?,?,-3.1,?
O=C(NCc1cccs1)c1ccc(N2CCCC2=O)cc1,1.3%,-12.1%,1.7%,2.3%,5.9,9.8%
CCOc1ccc(C(=O)Nc2ccc(-c3nc4cc(C)ccc4o3)cc2)cc1,8.3%,-4.5%[60.1 µM],-2.4%,-15.9%,.,-19.4%
CCC(=O)c1ccc(OCC(=O)O)c(OC)c1,1.3%,4.4%,10.1%,-5.8%,0.2,6.5%
Cc1cc(=O)c2c(C)ccc(C)c2[nH]1,2.8%,-14.4%,-1.4%,-18.2%,-3.4,12.0%
O=C(Nc1cc(S(=O)(=O)N2CCOCC2)ccc1N1CCCCC1)c1ccc(Cl)cc1,.,0.8%,-24.4%,-20.5%,-26.0,2.3%
CCOc1ccc2cc(C3CC(c4ccco4)=NN3S(C)(=O)=O)c(=O)[nH]c2c1 (centres undefined),15.8%,-26.6%,-5.4%,?,?,35.5µM*
O=C(Nc1ccc(-c2ccccc2)cc1)c1ccccc1,0.9%,2.6%,-20.0%,-5.8%,-3.2,8.5%
Cc1ccc(NS(=O)(=O)c2cccc3nsnc23)cc1,2.9%,0.8%,-7.9%,-10.8%,-3.3,30.9%
COc1ccc(-c2nc3ccc(N4CCCC4)cc3c(=O)[nH]2)cc1OC,39.8µM*,-3.2%,?,?,9.1,?
Cc1ccc(C(=O)NCC(=O)OCN2C(=O)c3ccccc3C2=O)cc1C,.,-6.4%,-0.9%,-13.5%,-7.4,18.5%
COc1ccc(C(=O)COC(=O)CCN2C(=O)C3CC=CCC3C2=O)c(OC)c1 (centres undefined),.,-11.7%,22.9%,?,?,39.8µM*
COc1ccc(OC)c(Nc2nc(=O)c3cccnc3s2)c1,2.2%,-18.0%,-8.9%,-6.2%,-88.9*,?
Oc1cc(O)c2c(c1)O[C@H](c1ccc(O)c(O)c1)[C@@H](O)C2,12.6µM*,?,14.8%,28.2µM*!,-1.7,?
Cc1nc(Nc2cnc(/C=C/c3cc(C(=O)Nc4cccc(C(F)(F)F)c4)ccc3C)cn2)cc(N2CCNCC2)n1,39.8µM*,-5.4%,79.4µM*,39.8µM*,?,-5.9%
COc1cccc(/C=C2\Oc3cc(OCC(=O)N4Cc5ccccc5C[C@H]4C(=O)O)ccc3C2=O)c1,1.8%,-31.2%,?,50.1µM*,?,?
CC(=O)c1ccc(NS(=O)(=O)c2cccc(C(=O)Nc3ccccc3C(=O)O)c2)cc1,14.4%,-8.2%,12.5%,-3.0%,-18.7,-13.3%
Cc1cc(Cl)nc(SCC(=O)c2ccccc2)n1,8.7%,-5.2%,-9.8%,-9.5%,0.4,-15.2%
Nc1c(C(=O)Nc2nc3ccccc3s2)sc2nc(-c3cccs3)ccc12,-123.2%,?,-28.6%,89.1µM*,.,31.6µM*

# Screens: PubChem, National Center for Advancing Translational Sciences (NCATS)
